Experimental data: PubChem BioAssay (NCATS)
Activity calls are given as the source filed them. Calls follow the shape of the dose curve; as a rule, active = well fitted curve in the direction sought with a large enough effect; inconclusive = small, poorly fitted or top-dose-only effect, or another doubt; inactive = no such curve, though single readings can be large or run the other way.

test: Validation qHTS assay for inhibitors of Activation Induced Cytidine Deaminase (AID): UDG Counterscreen signal (AID 1347427); settings: biochemical UDG counterscreen, fluorescence signal; series mostly up to 115 µM; activity, negative = inhibition: at the top concentration; also: 0% is about no effect
In short: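 Fluorescence at 560 nm excitation, 665 nm emission reports UDG signal after 250 mM NaOH (2x) addition and 30 min. Enzymes (AID 1 uM, UDG 2 U/mL, at 4/3x) preincubated 10 min with compound, then 4 h with 4x 250 nM DJC20/DJC23 substrate at room temperature.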

Row | SMILES | activity, negative = inhibition
1 | COc1ccccc1N1CCN(CCCCNS(=O)(=O)c2cccc3c(N(C)C)cccc23)CC1 | 2.27% (inactive)
2 | Cc1ccc(C(=O)O[C@H](C(=O)O)[C@@H](OC(=O)c2ccc(C)cc2)C(=O)O)cc1 (tested in a mixture with another compound) | 9.24% (inactive)
3 | CC(C)ON([C@@H](C(=O)NO)C(C)C)S(=O)(=O)c1ccc(-c2ccccc2)cc1 | 11.1% (inactive)
4 | CCCCCCCCCCCCCCCCCC(=O)NCC(COP(=O)([O-])OCC[N+](C)(C)C)OCC (stereo not given) | 10.4% (inactive)
5 | N=C(N)SCCc1ccc(CCSC(=N)N)cc1 | 8.74% (inactive)
6 | CCCCCC(O)c1cccc(OCc2ccc3ccccc3n2)c1 (stereo not given) | -0.0761% (inactive)
7 | O=C(O)[C@@H]1C[C@@H](C(=O)O)N1 | 15.4% (inactive)
8 | CCCC1(C)C(C#N)(C#N)C1(C#N)C#N | 4.44% (inactive)
9 | O=C1O/C(=C/Br)CCC1c1cccc2ccccc12 (stereo not given) | -12% (inactive)
10 | CCc1c(C(=O)NCCc2ccc(N3CCCCC3)cc2)[nH]c2ccc(Cl)cc12 | 8.48% (inactive)
11 | CC(COc1ccc(/C=C/c2ccccc2)cc1)[N+](C)(C)C (stereo not given) | -11.6% (inactive)
12 | N.N.O=C(O)C1(C(=O)O)CCC1.[Pt] | 4.76% (inactive)
13 | Cc1nc2sccn2c(=O)c1CCN1CCC(=C(c2ccccc2)c2ccc(F)cc2)CC1 | 2.38% (inactive)
14 | OC[C@H]1O[C@@H](n2cnc3c(Nc4ccccc4)ncnc32)[C@H](O)[C@@H]1O | -3.87% (inactive)
15 | O=C(O)/C=C/C(O)c1ccc(Cl)cc1 (stereo not given) | 12.4% (inactive)
16 | CCCCN1CCC(n2c(=O)[nH]c3ccccc32)CC1 | 8% (inactive)
17 | C[N+](C)(C)CC(=O)[O-] | 11.4% (inactive)
18 | COc1ccccc1N1CCN(CCN(C(=O)c2ccc(I)cc2)c2ccccn2)CC1 | 0.214% (inactive)
19 | CN=c1nc(-c2ccccc2)n(-c2ccccc2)s1 | 8.95% (inactive)
20 | NC(=S)NCCC[C@H](N)C(=O)O | 12.1% (inactive)

Row | SMILES | activity, negative = inhibition
21 | COc1cc2nc(N3CCN(C(=O)OCc4ccccc4)C(C(=O)NC(C)(C)C)C3)nc(N)c2cc1OC (stereo not given) | 0.328% (inactive)
22 | N#C/C(=C\c1ccc(O)c(O)c1)C(=O)NCCCc1ccccc1 | 10.6% (inactive)
23 | CN1CCc2cc(O)c(O)cc2C(c2ccccc2)C1 (stereo not given) | 2.69% (inactive)
24 | CO/S(=N\S(=O)(=O)c1ccc(Cl)cc1)c1ccc([N+](=O)[O-])cc1 (stereo not given) | 6.04% (inactive)
25 | CCCCCCCCCCCCCCCC(=O)NCC(COP(=O)([O-])OCC[N+](C)(C)C)OCC (stereo not given) | -2.97% (inactive)
26 | Ic1ccc(N2CCN(Cc3c[nH]c4ncccc34)CC2)cc1 | 6.43% (inactive)
27 | NCCNC(=O)c1ncsc1-c1cccc(F)c1 | -7.04% (inactive)
28 | O=C(O)[C@@H]1C[C@H](C(=O)O)N1 | 10.2% (inactive)
29 | C[N+](C)(CCCCCC[N+](C)(C)CCCN1C(=O)c2cccc3cccc(c23)C1=O)CCCN1C(=O)c2cccc3cccc(c23)C1=O | 4.54% (inactive)
30 | CN1CCC[C@H]1c1cccnc1 | 11% (inactive)
31 | C[C@@H](NC(=O)/C(C#N)=C/c1ccc(O)c(O)c1)c1ccccc1 | 6.39% (inactive)
32 | CCCCC/C=C\CC(O)/C=C/c1cccc(CC(O)CCCCO)n1 (stereo not given) | -15% (inactive)
33 | N#C/C(=C\c1c[nH]c2ccccc12)C(=O)c1ccc(O)c(O)c1 | 7.64% (inactive)
34 | Nc1ncnc2c1c(I)cn2[C@@H]1C[C@H](N)[C@@H](O)[C@H]1O | 5.22% (inactive)
35 | C#CCN1C(C)=C(C(=O)OC)C(c2cccc([N+](=O)[O-])c2)C(C(=O)OCC)=C1C (stereo not given) | -6.47% (inactive)
36 | O=c1[nH]c2cc(Cl)c(Cl)cc2[nH]c1=O | 13.6% (inactive)
37 | CN(C)CCCO[C@@H]1[C@H]2OC(C)(C)O[C@H]2O[C@@H]1[C@H](O)CO | 11.8% (inactive)
38 | CCCn1c(=O)c2[nH]c(-c3ccc(OCC(=O)NCCN)cc3)nc2n(CCC)c1=O | -14.4% (inactive)
39 | O=C(O)CC1CC(c2ccccc2)=NO1 (stereo not given) | 11.7% (inactive)
40 | Cc1ccccc1CNc1ncnc2c1ncn2C1OC(CO)C(O)C1O (stereo not given) | 13.8% (inactive)
